The source of these data is PubChem BioAssay.

Activity calls are given as the source filed them.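 Rule for the calls, unless noted: active = inhibition at or above 50% at 10 µM; inactive = inhibition below 50%.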

As usually defined, the inhibition is the change of the read-out against control, counted positive when it falls.

Assay [1] in a line: inhibitors of TNFa-induced NFkB p65 translocation, primary screen, imaging, HUVEC, MLSMR starter and 10KST1 sets (AID 438;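 active = inhibition above 20% together with a positive visual image hit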;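 note: compound added about 3h40 before a 20 min TNFalpha stimulation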;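 for inhibition: signal is the nuclear over cytoplasmic p65 intensity ratio per well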). Particulars: HUVEC TNFa-induced p65 nuclear translocation; cell count: measured here: nuclei count (cytotoxicity indicator), at 2.08 µM; inhibition: at 2 µM, stronger effect = higher value, 0% TNFa-plus-vehicle, 100% no-TNFa wells.
Assay [2] can be described thus: reduction of polyQ htt aggregates in cells – imaging, exon1htt(103Q)mCFP cells, high-content imaging, primary screen (AID 483;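 active = visual image review flags a hit and inhibition of aggregation exceeds 20%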;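 note: compound exposure lasted 3 days before fixation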;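 for nuclei count: percent of the per-plate median nuclei count of sample wells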). Particulars: exon1htt(103Q)mCFP cell line, aggregate imaging, at 2 µM; inhibition of aggregation: stronger effect = higher value; nuclei count: measured here: cell count, toxicity.
Assay [3] can be described thus: endothelial E-selectin expression blockers – imaging, HUVEC, immunofluorescence, MLSMR starter and 10KST1 sets, primary screen (AID 487;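 active = visually confirmed hit in the image check and inhibition above 20%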;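 for inhibition: signal is fraction of cell area covered by stained E-selectin grains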;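 for nuclei count: 100% = median nuclei count of all wells on the same plate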). Particulars: HUVEC TNFalpha-induced E-selectin immunofluorescence imaging, at 2 µM; inhibition: stronger effect = higher value; nuclei count: measured here: cell number, toxicity.
Assay [4] has as its target Voltage-gated potassium channel subunit beta-2 (Rattus norvegicus) (UniProt P62483). The assay is described as follows: inhibitors of rat Kvbeta2 reductase activity – biochemical, NADPH fluorescence, primary screen (AID 622;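 active = fluorescence slope higher than the sample average by over 3 SD, cut at about -0.22 in these data, passing the limit was not always enough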;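 note: slope of raw intensity against log time taken from 70 to 1610 s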). The conditions noted are these: recombinant KvBeta, 4-cyanobenzaldehyde reduction, at 10 µM, stronger effect = higher value.
For assay [5] the target is unchanged. The experiment in a line: enhancers of rat Kvbeta2 NADPH turnover – biochemical, NADPH fluorescence, primary screen (AID 623;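 active = NADPH fluorescence slope more negative than the mean of all samples by about 3 SD, 99.7% confidence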;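 note: fluorescence intensity change per second fitted from 20 to 320 s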). Particulars: Recombinant KvBeta, NADPH fluorescence decrease slope, 10 min; at 10 µM; stronger effect = lower value.
Assay [6] deals with Alpha-2C adrenergic receptor (Homo sapiens) (UniProt P18825). The assay is described as follows: compounds altering alpha2C-coupled GIRK flux – cell-based, HEK293 alpha2C/GIRK1/2, thallium flux, primary screen (AID 624;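 active = fluorescence slope after compound addition differing from the mean of all screened samples at 99.7% confidence, in either direction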;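 note: slope of fluorescence ratio to pre-addition baseline per second over 15 to 24 s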). The conditions noted are these: thallium flux BTC fluorescence, at 10 µM, actives lie on both sides.
Sequence of Alpha-2C adrenergic receptor (Homo sapiens) (P18825 whole entry, looked up): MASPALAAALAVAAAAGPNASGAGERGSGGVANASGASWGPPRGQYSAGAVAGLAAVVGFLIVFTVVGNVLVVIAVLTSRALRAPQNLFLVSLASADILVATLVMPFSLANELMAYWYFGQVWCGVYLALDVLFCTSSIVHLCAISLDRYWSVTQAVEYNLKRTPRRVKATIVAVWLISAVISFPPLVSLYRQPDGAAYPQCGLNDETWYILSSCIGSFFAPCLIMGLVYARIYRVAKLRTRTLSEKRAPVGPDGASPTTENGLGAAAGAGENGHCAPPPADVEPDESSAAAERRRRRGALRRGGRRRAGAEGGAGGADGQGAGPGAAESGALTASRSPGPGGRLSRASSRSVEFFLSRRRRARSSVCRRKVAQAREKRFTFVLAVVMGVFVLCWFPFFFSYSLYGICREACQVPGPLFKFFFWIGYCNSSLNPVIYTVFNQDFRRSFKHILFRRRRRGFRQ
The nature of assay [7]: blockers of RIG-like receptor reporter activation – cell-based, Sendai virus stimulus, luciferase, 10K MLSCN set, TLR/RLR signaling modifier project, primary screen (AID 602276).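 Note: firefly luciferase from ISG56 promoter only with Renilla not read in this screen; 0% = Sendai virus plus DMSO and 100% = medium plus DMSO without virus.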 The conditions noted are these: HEK293 RL24 IRF3 luciferase reporter, at 10 µM, stronger effect = higher value. For orientation: Reporter assays use an easily measured gene product as a stand-in for the process of interest.

Assay [8] in a line: TLR3 IRF3 reporter activation blockers – cell-based, poly I:C stimulus, luciferase, 10K MLSCN set, primary screen (AID 602277;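 active = inhibition of the reporter signal at or above 50%; inactive = inhibition below 50%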). Particulars: HEK293-TLR3 RL24 IRF3 luciferase reporter, at 10 µM, stronger effect = higher value.

Sequence of Voltage-gated potassium channel subunit beta-2 (Rattus norvegicus) (P62483 whole entry, looked up): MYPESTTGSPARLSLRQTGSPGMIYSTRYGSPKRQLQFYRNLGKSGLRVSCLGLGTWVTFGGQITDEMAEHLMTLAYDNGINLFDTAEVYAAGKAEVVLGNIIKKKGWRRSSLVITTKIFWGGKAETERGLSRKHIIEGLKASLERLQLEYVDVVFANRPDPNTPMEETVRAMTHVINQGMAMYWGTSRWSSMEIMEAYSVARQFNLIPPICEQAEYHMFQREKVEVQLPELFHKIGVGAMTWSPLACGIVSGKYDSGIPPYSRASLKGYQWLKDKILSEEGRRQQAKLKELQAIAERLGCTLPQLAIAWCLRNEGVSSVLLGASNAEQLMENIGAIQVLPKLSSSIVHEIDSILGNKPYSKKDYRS

For the molecule `C=C(C)Cn1c(N2CC(C)CC(C)C2)nc2c1c(=O)[nH]c(=O)n2C` (stereo not drawn), the cell count in assay [1] amounted to 616. Besides, the inhibition in assay [1] is -8% (inactive); in assay [3] it was -8.5% (inactive); in assay [7] it was 12.7% (inactive); in assay [8], 41.2% (inactive). Moreover, the inhibition of aggregation in assay [2] is -2.3% (inactive). For the same molecule, the nuclei count in assay [2] stood at 104%; in assay [3] it was 108%. Further, the fluorescence slope in assay [4] is -0.421 (inactive). Further, the NADPH fluorescence slope in assay [5] was -1.7e-05 (inactive). The slope in assay [6] is 0.00499 (inactive).

On to `COc1ccccc1C(=O)N1CCN(C(=O)COc2cccc(C)c2)CC1`, for which the cell count in assay [1] was 430. Also, the inhibition in assay [1] was -5.5% (inactive); in assay [3], -52.5% (inactive); in assay [7], 14% (inactive); in assay [8], 23.5% (inactive). Further, the inhibition of aggregation in assay [2] is 11.7% (inactive). The nuclei count in assay [2] turned out to be 94.2%; in assay [3] it was 102%. Besides, the fluorescence slope in assay [4] was -0.288 (inactive). In assay [5], the NADPH fluorescence slope was -5.4e-05 (inactive). The slope in assay [6] was 0.00401 (inactive).

For the molecule `CCC1CCCCN1C(=O)Cn1c(C(=O)OC)cc2sc(Cl)cc21` (stereo not drawn), in assay [1], the cell count came out at 505. The inhibition in assay [1] is -11.3% (inactive); in assay [3], 7.9% (inactive); in assay [7], 9.78% (inactive); in assay [8], 34.6% (inactive). For the same molecule, the inhibition of aggregation in assay [2] was -19.4% (inactive). Further, the figures for the nuclei count in assay [2] and in assay [3] were 107% and 94.4%, respectively. Further, the fluorescence slope in assay [4] was -0.388 (inactive). Besides, in assay [5], the NADPH fluorescence slope is -2e-05 (inactive). Moreover, the slope in assay [6] is 0.00448 (inactive).

Take `O=C(COC(=O)C1CC1)c1c[nH]c2ccccc12`: the cell count in assay [1] was 468. Further, the inhibition in assay [1] was 4.3% (inactive); in assay [3], -24.9% (inactive); in assay [7] it was -49.1% (inactive); in assay [8] it was -96.8% (inactive). In assay [2], the inhibition of aggregation is 3% (inactive). Besides, the nuclei count in assay [2] stood at 114%; in assay [3], 103%. In assay [4], the fluorescence slope was -0.587 (inactive). In addition, the NADPH fluorescence slope in assay [5] was -2.6e-05 (inactive). The slope in assay [6] is 0.00646 (inactive).

Regarding `COc1ccc(-c2nnc(SCCC(=O)O)n2-c2ccccc2)cc1`, the cell count in assay [1] was 348. Besides, the inhibition was 2.5% (inactive) in assay [1], -10.9% (inactive) in assay [3], 12.1% (inactive) in assay [7] and 16.4% (inactive) in assay [8]. Further, the inhibition of aggregation in assay [2] is -19.5% (inactive). The nuclei count came out at 107% in assay [2] and 124% in assay [3]. Besides, the fluorescence slope in assay [4] is -0.644 (inactive). Besides, the NADPH fluorescence slope in assay [5] was 1.6e-05 (inactive). In addition, the slope in assay [6] was 0.00524 (inactive).

Consider `Cc1ccccc1NC(=O)Cc1nnc(SCC(=O)N2CCN(c3ccccc3)CC2)n1C`, for which, in assay [1], the cell count is 483. Further, the inhibition is -5.3% (inactive) in assay [1], 8.9% (inactive) in assay [3], 11.9% (inactive) in assay [7] and 29.5% (inactive) in assay [8]. In addition, the inhibition of aggregation in assay [2] is 2.3% (inactive). The nuclei count in assay [2] was 99.9%; in assay [3], 131%. The fluorescence slope in assay [4] was -0.402 (inactive). The NADPH fluorescence slope in assay [5] was -5.5e-05 (inactive). The slope in assay [6] was 0.00281 (inactive).

As for `CCOCCCNC(=O)C(c1ccc(C)cc1)N(Cc1ccc2c(c1)OCO2)C(=O)c1cnccn1` (stereo not drawn), the cell count in assay [1] was 275. The inhibition was 13.1% (inactive) in assay [1], -40.9% (inactive) in assay [3], 9.6% (inactive) in assay [7] and 17% (inactive) in assay [8]. For the same molecule, the inhibition of aggregation in assay [2] was 16.3% (inactive). Also, the results for the nuclei count in assay [2] and in assay [3] were 102% and 107%, respectively. Besides, in assay [4], the fluorescence slope was -0.471 (inactive). Besides, in assay [5], the NADPH fluorescence slope is 4.1e-05 (inactive). Moreover, in assay [6], the slope is 0.00515 (inactive).

For `O=C(c1ccccc1Oc1nnnn1-c1ccccc1)N1CCOCC1`, the cell count in assay [1] worked out at 315. The inhibition in assay [1] was -0.9% (inactive); in assay [3], -73.9% (inactive); in assay [7], 9.07% (inactive); in assay [8], 21.2% (inactive). Besides, the inhibition of aggregation in assay [2] is -13.9% (inactive). Further, the figures for the nuclei count in assay [2] and in assay [3] were 107% and 113%, respectively. Also, the fluorescence slope in assay [4] was -0.269 (inactive). Moreover, in assay [5], the NADPH fluorescence slope is 2e-05 (inactive). Also, in assay [6], the slope is 0.00699 (inactive).

In the case of `CN(C)S(=O)(=O)Nc1ccc(Br)cc1F`, the cell count in assay [1] is 688. Also, the inhibition in assay [1] was -11.1% (inactive); in assay [3], -24.9% (inactive); in assay [7] it was 8.09% (inactive); in assay [8] it was 15.9% (inactive). Also, the inhibition of aggregation in assay [2] is 9.4% (inactive). Moreover, the results for the nuclei count in assay [2] and in assay [3] were 103% and 100%, respectively. For the same molecule, the fluorescence slope in assay [4] is -0.439 (inactive). In addition, in assay [5], the NADPH fluorescence slope is -8.8e-06 (inactive). For the same molecule, the slope in assay [6] is 0.00541 (inactive).

Take `Cc1nc2ccc(NC(=O)NCc3ccco3)cc2s1`: the cell count in assay [1] came to 359. The inhibition in assay [1] is -2.2% (inactive); in assay [3] it was -15.3% (inactive); in assay [7], -22.3% (inactive); in assay [8] it was -83.4% (inactive). Moreover, the inhibition of aggregation in assay [2] was 21.2% (inactive). Further, the nuclei count in assay [2] worked out at 100%; in assay [3], 82.3%. In assay [4], the fluorescence slope is -0.338 (inactive). Also, in assay [5], the NADPH fluorescence slope is 5e-06 (inactive). Further, the slope in assay [6] is 0.00475 (inactive).

For the molecule `COc1ccc(-c2cc3n(n2)CCc2nc4ccccc4n2-3)cc1`, the cell count in assay [1] was found to be 415. The inhibition in assay [1] is -32.3% (inactive); in assay [3] it was 37% (inactive); in assay [7], 12.2% (inactive); in assay [8], -17.1% (inactive). Moreover, the inhibition of aggregation in assay [2] is 30.7% (inactive). The nuclei count in assay [2] turned out to be 123%; in assay [3] it was 127%. The fluorescence slope in assay [4] is -0.433 (inactive). In addition, the NADPH fluorescence slope in assay [5] is -1.6e-05 (inactive). Moreover, the slope in assay [6] is 0.00599 (inactive).

Consider `CCOCCCNC(=O)C1CCCN(S(=O)(=O)CC)C1` (stereo not drawn), for which, in assay [1], the cell count came out at 630. The inhibition in assay [1] is -36% (inactive); in assay [3] it was -3.3% (inactive); in assay [7] it was 15.1% (inactive); in assay [8], 12.2% (inactive). Also, the inhibition of aggregation in assay [2] was -6.6% (inactive). The results for the nuclei count in assay [2] and in assay [3] were 112% and 95.1%, respectively. Also, the fluorescence slope in assay [4] is -0.408 (inactive). In addition, the NADPH fluorescence slope in assay [5] is -4e-05 (inactive). The slope in assay [6] is 0.00421 (inactive).

For `COC(=O)N1CC(c2ccccc2)CC1=O` (stereo not drawn), the cell count in assay [1] was found to be 639. The inhibition in assay [1] was -0.6% (inactive); in assay [3] it was -61.9% (inactive); in assay [7] it was 7.79% (inactive); in assay [8] it was 16.7% (inactive). Further, the inhibition of aggregation in assay [2] was -22.4% (inactive). For the same molecule, the results for the nuclei count in assay [2] and in assay [3] were 119% and 73%, respectively. In addition, in assay [4], the fluorescence slope was -0.47 (inactive). In addition, the NADPH fluorescence slope in assay [5] was -0.000268 (inactive). Also, in assay [6], the slope is 0.00505 (inactive).
